Results published in ChEMBL document CHEMBL3988442, “University of Dundee, Small-Polar-MMV Screening Library” (2021).
The whole screen tested about 48,000 compounds, of which about 13,000 (27%) showed an effect of 50% or more. The list shows a part of the results.

These compounds were tested on Wolbachia pipientis (assay: Anti-Wolbachia Cell-Based Screen). Conditions: 5 µM.
Type: functional
Set-up: scale not given: in the data most compounds retested in dose-response had high values

SMILES	Percent Effect
CC(C)N[C@@H]1CO[C@H](CNC(=O)c2cccs2)[C@H]1O	0.5301%
CCOCCCn1c(NC(=O)c2scnc2C)nc2ccccc21	25.92%
CN(C)c1ccc(CN2CCN(c3ccc(C#N)cc3)C(=O)C2)cn1	27.75%
CCCNC(=O)c1cc(-c2ccn(C(C)C)n2)n2ccccc12	-14.06%
c1cn2c(n1)CNCC(COCC1CC1)C2 (stereo not given)	-6.113%
COc1cc(OC)cc(-c2cccc3c2OC(CN)C3)c1 (stereo not given)	2.272%
CCC1COCCN1C(=O)CNC(=O)c1ccc2c(c1)CCC2 (stereo not given)	-1.675%
COc1cccc2c1OCC(C(=O)NCCc1nnc(N)s1)C2 (stereo not given)	12.39%
COc1cccc(CNC(CN2CCN(C)CC2)c2ccccc2)c1 (stereo not given)	-4.654%
CCc1nc(C2CCCN2C(=O)c2nc(C)n3ccccc23)no1 (stereo not given)	-3.852%
COC(=O)c1ccc(C(=O)NCc2nn(C)c3c2COCC3)cc1	116.6%
Cc1nn(CC(=O)O)c(C)c1NS(=O)(=O)c1cc2ccccc2s1	90.4%
CC(C)CCN1CCN(c2ncnc3nc(N)ccc23)CC1	6.537%
Cn1cc(CN2C[C@@H]3COC[C@]3(CNC(=O)c3ccsc3)C2)cn1.O=C(O)C(F)(F)F	-12.06%
CS(=O)(=O)N1C[C@@H]2OCC(=O)N(CC3CCC3)[C@@H]2C1	-1.197%
FC(F)(F)c1ccnc(N2CCCC(N3CCOCC3)C2)c1 (stereo not given)	3.517%
Cc1noc(C)c1CN(C)C(=O)COc1cccc(C#N)c1	-12.54%
COc1cc(C(=O)NS(=O)(=O)c2ccc(C#N)cc2)ccc1C	127.1%
CC(C)c1nn(C)c(N(C)C)c1CNCc1cscn1.Cl	-8.215%
COc1cccc(S(=O)(=O)NC(=O)COC2CCCCC2)c1	79.48%
COc1ccc2c(c1)OCC(Cc1cc(N3CCCC3)cnn1)C2 (stereo not given)	-5.296%
CC1CCc2nc(O)c(C(=O)NCCN(C)C)cc2C1 (stereo not given)	7.628%

SMILES	Percent Effect
Cc1ccc(NC2CCN(C(=O)CCCc3ccccn3)CC2)cc1	28.87%
O=C(O)C(F)(F)F.O=C(O)C(F)(F)F.c1cncc(OCC2CN(Cc3nccs3)Cc3nccn3C2)c1 (stereo not given)	104%
Cc1nc(C2CCCN(C(=O)c3cnn(C4CCCCC4)c3)C2)no1 (stereo not given)	101.3%
Cc1n[nH]c(C2CN(CCc3cccs3)CCO2)n1 (stereo not given)	117.1%
Cc1ncsc1CN1C[C@@H]2CN(S(C)(=O)=O)CCO[C@@H]2C1	-34.03%
N#Cc1cc(F)c(NCCCOCC2CCOC2)c(F)c1 (stereo not given)	-9.574%
O=C1CC(N(C(=O)CCc2c[nH]c3ccccc23)C2CC2)C(=O)N1 (stereo not given)	78.13%
O=C(Cc1ccc(-n2cccn2)cc1)N1CCCC(n2cccn2)C1 (stereo not given)	7.23%
COc1ccc2[nH]cc(-c3ccnc(NC4CCCC4)n3)c2c1	98.2%
Cc1nc(C2CCCN(C(=O)c3ccc(N4CCCC4)nc3)C2)no1 (stereo not given)	-0.5946%
Cc1nc(CCCNC(=O)c2coc(CN3CCOCC3)c2)sc1C	-5.742%
CC(C)(C)OC(=O)N[C@H]1CCN(c2cncc(Br)c2)C1	4.915%
CC(C)C(=O)N1Cc2ccccc2CC2(CCCCN2C)C1 (stereo not given)	96.75%
CCOCC1CN(S(C)(=O)=O)Cc2cnn(CC3CCOCC3)c21.O=C(O)C(F)(F)F (stereo not given)	-18.06%
c1cnn([C@@H]2CN(Cc3nccs3)[C@@H]3CCCO[C@@H]32)c1	-0.08077%
COC1CCN(S(=O)(=O)N2CC(c3ccccc3)C(C)(C)C2)CC1 (stereo not given)	17.09%
CC(C)(C)n1c(NC(=O)CNC(=O)NC2CC2)nc2ccccc21	-6.693%
CCC(C)NC(=O)c1cncc(Br)c1 (stereo not given)	12.99%
NC(=O)C1(CNCc2csc(-c3cccs3)n2)CCOCC1	-0.8866%
O=C(O)CCc1cc2n(n1)CCCN(C(=O)c1ccc3cc[nH]c3c1)C2	-27.67%
Cc1cc(CCC(=O)Nc2nncs2)nc(C2CCCN2)n1.Cl (stereo not given)	92.36%
CN1C(=O)CCCC12CCCN(C(=O)c1cc(F)cc(F)c1)C2 (stereo not given)	108.3%

SMILES	Percent Effect
Cc1cc(=O)n2ncnc2n1CC(O)COCc1ccccc1Cl (stereo not given)	-44.43%
O=C(O)C(F)(F)F.O=C(c1ccco1)N1CCc2c(COCC3CC3)cncc2C1	-15.15%
CC(=O)N1CCN(Cc2c(C)ccc3ccccc23)CC(O)C1 (stereo not given)	0.367%
CNC(=O)C(NC(=O)c1c(C)noc1C)c1ccc(F)c(F)c1 (stereo not given)	1.933%
Cc1cnn(CC2CCCN2Cc2nccn2C)c1 (stereo not given)	-1.089%
Cc1cnc(N2CCc3c(c(COc4cncnc4)nn3C)C2)nc1	94.36%
CN1CC(=O)N(C2CCCNC2)Cc2c(NC3CCC3)ncnc21 (stereo not given)	103.9%
Cc1cnn(CC2CN(Cc3ccc(C(N)=O)cc3)CCO2)c1 (stereo not given)	85.4%
O=C(NCC1(O)CCOC1)NCC1(c2ccccc2Cl)CC1 (stereo not given)	3.661%
NC(=O)c1cccc(NC(=O)CSc2ccc3c(c2)CCC3)c1	10.83%
CC1CCN(S(=O)(=O)NCc2ccccc2Cn2cccn2)CC1	110.3%
CN(Cc1cn2c(n1)CN(C(=O)N(C)C)CC2)Cc1ccco1	3.747%
COc1cc(C)cc(C(C(=O)O)N2CCN(C3CCCC3)CC2)c1OC (stereo not given)	-14.27%
CN1CC(=O)N(C2CCNC2)Cc2c(NC3CCCC3)ncnc21 (stereo not given)	104.3%
Cc1nccn1CCC1CCCCN1Cc1ccc(N(C)C)nc1 (stereo not given)	13.8%
O=S1(=O)NC2(CCCN(CCc3ccccc3)C2)COc2ccccc21 (stereo not given)	103.7%
CC(C)N1CCCn2nc(C(=O)NCCc3ccccn3)cc2C1	-11.55%
CCN(C)c1ncnc2c1CCN(C(=O)N(C)C)CC2.O=C(O)C(F)(F)F	-3.614%
CCSCCC(C)N(C)C(=O)c1cc(C)no1 (stereo not given)	-5.306%
O=c1c2cccc(F)c2ncn1CCN1CCOCC1	0.8234%
CCOc1ccc(-c2ccnc(C)n2)cc1C(=O)O	-6.535%
